Reference: PubChem BioAssay AID1159580 (chemical genetic matrix, 2015)
Values joined by “and” are separate entries in the source; they are usually repeats but may differ in a detail not shown here. Identical values can stand only once. Among all 5,500 compounds or so, about 2,000 (36%) were called active. About 18% were inconclusive and are not listed. Cut-off read from the data, not from the text of the source: active = normalized growth mostly below about 0.91 (no sharp cut-off); inconclusive = no clear call, values can overlap the other calls; inactive = mostly above about 0.92. The list shows a part of the results.

Assay: chemical genetic growth profiling, strain panel (AID 1159580);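 note: tested at 20 µM; growth read once vehicle control cultures reached saturation at 30 °C; 1 = growth at the plate median or of vehicle wells; lower values mean less growth of the strain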
Settings: S. cerevisiae deletion strains, growth OD

Measured: normalized growth

CC[C@@]1(O)C(=O)OCc2c1cc1n(c2=O)Cc2cc3cc(O)ccc3nc2-1
inactive: locus YAL021C, strain ccr4, stronger effect = lower value 1.05 | locus YAL026C, strain drs2, stronger effect = lower value 1.01 | locus YAL030W, strain snc1, stronger effect = lower value 1.02 | locus YBL061C, strain skt5, stronger effect = lower value 1.01 | locus YBR009C, strain hhf1, stronger effect = lower value 0.972 | locus YBR021W, strain FUR4, stronger effect = lower value 1.01 | locus YBR023C, strain chs3, stronger effect = lower value 1.02 | locus YBR171W, strain sec66, stronger effect = lower value 1.02 | locus YBR229C, strain ROT2, stronger effect = lower value 1.01 | locus YBR231C, strain swc5, stronger effect = lower value 0.98 | locus YBR279W, strain paf1, stronger effect = lower value 1.03 | locus YCL011C, strain gbp2, stronger effect = lower value 1.02 | locus YCL016C, strain dcc1, stronger effect = lower value 1.01 | locus YCL029C, strain bik1, stronger effect = lower value 0.992 | locus YCL069W, strain vba3, stronger effect = lower value 1.01 | locus YCR088W, strain abp1, stronger effect = lower value 1.01 | locus YDL005C, strain med2, stronger effect = lower value 1.02 | locus YDL035C, strain GPR1, stronger effect = lower value 1.01 | locus YDL040C, strain nat1, stronger effect = lower value 1.02 | locus YDL074C, strain BRE1, stronger effect = lower value 1 | locus YDL101C, strain DUN1, stronger effect = lower value 1.03 | locus YDL185W, strain tfp1, stronger effect = lower value 0.996 | locus YDL192W, strain arf1, stronger effect = lower value 0.983 | locus YDR001C, strain nth1, stronger effect = lower value 0.992 | locus YDR069C, strain doa4, stronger effect = lower value 1.01 | locus YDR101C, strain arx1, stronger effect = lower value 0.986 | locus YDR137W, strain rgp1, stronger effect = lower value 0.997 | locus YDR159W, strain sac3, stronger effect = lower value 0.946 | locus YDR162C, strain NBP2, stronger effect = lower value 1.02 | locus YDR195W, strain ref2 1.01 | locus YDR297W, strain sur2, stronger effect = lower value 0.987 | locus YDR318W, strain mcm21, stronger effect = lower value 0.992 | locus YDR334W, strain swr1, stronger effect = lower value 1.04 | locus YDR335W, strain msn5, stronger effect = lower value 0.997 | locus YDR388W, stronger effect = lower value 0.989 | locus YDR392W, strain spt3, stronger effect = lower value 0.976 | locus YDR502C, strain sam2, stronger effect = lower value 0.973 | locus YEL003W, strain gim4, stronger effect = lower value 0.995 | locus YEL037C, strain rad23, stronger effect = lower value 1.01 | locus YEL061C, strain CIN8 (second series), stronger effect = lower value 1.01 | locus YEL061C, strain CIN8, stronger effect = lower value 1.01 | locus YER015W, strain faa2, stronger effect = lower value 0.993 | locus YER016W, strain bim1, stronger effect = lower value 1.02 | locus YER110C, stronger effect = lower value 0.991 | locus YER111C, strain swi4, stronger effect = lower value 1.01 | locus YER155C, strain BEM2 (second series), stronger effect = lower value 0.972 | locus YER155C, strain BEM2, stronger effect = lower value 1.01 | locus YER167W, strain BCK2, stronger effect = lower value 1.01 | locus YFR010W, strain ubp6, stronger effect = lower value 0.972 | locus YGL078C, strain dbp3, stronger effect = lower value 0.99 | locus YGL086W, strain mad1, stronger effect = lower value 0.988 | locus YGL167C, strain pmr1, stronger effect = lower value 1.01 | locus YGL173C, strain kem1, stronger effect = lower value 0.97 | locus YGL227W, strain vid30, stronger effect = lower value 1.01 | locus YGL240W, strain doc1, stronger effect = lower value 0.947 | locus YGL248W, strain PDE1, stronger effect = lower value 1.03 | locus YGL253W, strain hxk2, stronger effect = lower value 1 | locus YGR078C, strain PAC10, stronger effect = lower value 1.02 | locus YGR135W, strain pre9, stronger effect = lower value 0.991 | locus YGR252W, strain gcn5, stronger effect = lower value 0.972 | locus YHR013C, strain ard1, stronger effect = lower value 1.03 | locus YHR027C, strain rpn1, stronger effect = lower value 1 | locus YHR030C, strain SLT2, stronger effect = lower value 1.02 and 0.974 | locus YHR079C, strain IRE1 (second series), stronger effect = lower value 0.981 | locus YHR079C, strain IRE1, stronger effect = lower value 0.952 | locus YHR094C, strain hxt1, stronger effect = lower value 0.98 | locus YHR129C, strain ARP1, stronger effect = lower value 1.01 | locus YHR142W, strain chs7, stronger effect = lower value 1.02 | locus YHR200W, strain rpn10, stronger effect = lower value 1.01 | locus YIL066C, strain RNR3, stronger effect = lower value 1.01 | locus YIL073C, strain SPO22, stronger effect = lower value 0.985 | locus YIL125W, strain kgd1, stronger effect = lower value 0.992 | locus YIR030C, strain dcg1, stronger effect = lower value 0.981 | locus YJL092W, strain hpr5, stronger effect = lower value 0.992 | locus YJL095W, strain BCK1 (second series), stronger effect = lower value 1.02 | locus YJL095W, strain BCK1, stronger effect = lower value 1.04 and 0.957 | locus YJL115W, strain asf1, stronger effect = lower value 0.984 | locus YJL129C, strain trk1, stronger effect = lower value 1 | locus YJL134W, strain LCB3, stronger effect = lower value 1.02 | locus YJL154C, strain vps35, stronger effect = lower value 1 | locus YJL164C, strain tpk1, stronger effect = lower value 1.01 | locus YJL166W, strain qcr8, stronger effect = lower value 0.99 | locus YJL168C, strain set2, stronger effect = lower value 0.989 | locus YJL187C, strain SWE1 (second series), stronger effect = lower value 1.02 | locus YJL187C, strain SWE1, stronger effect = lower value 1.02 | locus YJR043C, strain POL32, stronger effect = lower value 0.993 | locus YJR066W, strain TOR1, stronger effect = lower value 0.986 | locus YKL009W, strain mrt4, stronger effect = lower value 1.04
